# Data published in PubChem BioAssay (EPA / NIEHS).
# “And” between values parts separate entries of the source, which are not always exact repeats. Equal values may be shown once. Inconclusive results are not listed. A structure can be active in one record and inactive in another. The source made the active and inactive calls. Rule for the calls, unless noted: active = hit-call score of the fitted dose curve at least 0.9, where 1 is the maximum; inconclusive = response in the unintended direction; inactive = score below 0.9.
# Columns and labels:
# [1] = molecular target: Estrogen receptor beta (Homo sapiens) (UniProt Q92731); assay: OT_ER_ERbERb_1440: Odyssey Thera (OT) 24-hour HEK293T Protein-Complementation Assay for Estrogen Receptor-beta/-beta Homodimer (AID 2283380);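 note: fluorescence gain from ER beta LBD homodimer complementation read by laser scanning cytometry; scored as signal increase over DMSO baseline for both agonists and antagonists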
# Estrogen receptor beta (Homo sapiens), sequence (Q92731 whole entry, looked up, the tested form may be a part): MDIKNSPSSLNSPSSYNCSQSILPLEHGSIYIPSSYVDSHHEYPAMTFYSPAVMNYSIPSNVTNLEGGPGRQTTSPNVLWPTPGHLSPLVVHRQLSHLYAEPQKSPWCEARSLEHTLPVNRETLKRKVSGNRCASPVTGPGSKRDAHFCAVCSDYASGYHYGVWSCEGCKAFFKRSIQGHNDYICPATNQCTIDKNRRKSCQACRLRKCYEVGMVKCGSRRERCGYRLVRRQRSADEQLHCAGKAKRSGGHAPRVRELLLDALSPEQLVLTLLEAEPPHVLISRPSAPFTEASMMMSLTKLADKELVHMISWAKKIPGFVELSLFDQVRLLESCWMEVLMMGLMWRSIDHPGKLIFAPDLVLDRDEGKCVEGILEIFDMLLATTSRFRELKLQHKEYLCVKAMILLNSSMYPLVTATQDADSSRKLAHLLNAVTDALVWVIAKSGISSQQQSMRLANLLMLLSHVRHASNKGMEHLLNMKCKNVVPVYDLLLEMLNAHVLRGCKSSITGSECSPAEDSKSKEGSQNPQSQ
# Outline: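 Fluorescence increase, nuclear for agonists or whole-cell for antagonists, relative to DMSO vehicle, quantified by laser scanning cytometer after fixation and Draq5 staining. Readout from 24 h treatment of HEK293T cells carrying complementation-paired ER beta LBD (aa 310-547).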
# [2] = molecular target: Estrogen receptor (Homo sapiens) (UniProt P03372); assay: OT_ERa_GFPERaERE_0480: Odyssey Thera (OT) 8-hour HeLa Transcription Induction Assay for Estrogen Receptor (AID 2283381; active = hit-call score of the fitted dose curve at least 0.9, where 1 is the maximum; inactive = score below 0.9)
# Estrogen receptor (Homo sapiens), sequence (P03372 whole entry, looked up): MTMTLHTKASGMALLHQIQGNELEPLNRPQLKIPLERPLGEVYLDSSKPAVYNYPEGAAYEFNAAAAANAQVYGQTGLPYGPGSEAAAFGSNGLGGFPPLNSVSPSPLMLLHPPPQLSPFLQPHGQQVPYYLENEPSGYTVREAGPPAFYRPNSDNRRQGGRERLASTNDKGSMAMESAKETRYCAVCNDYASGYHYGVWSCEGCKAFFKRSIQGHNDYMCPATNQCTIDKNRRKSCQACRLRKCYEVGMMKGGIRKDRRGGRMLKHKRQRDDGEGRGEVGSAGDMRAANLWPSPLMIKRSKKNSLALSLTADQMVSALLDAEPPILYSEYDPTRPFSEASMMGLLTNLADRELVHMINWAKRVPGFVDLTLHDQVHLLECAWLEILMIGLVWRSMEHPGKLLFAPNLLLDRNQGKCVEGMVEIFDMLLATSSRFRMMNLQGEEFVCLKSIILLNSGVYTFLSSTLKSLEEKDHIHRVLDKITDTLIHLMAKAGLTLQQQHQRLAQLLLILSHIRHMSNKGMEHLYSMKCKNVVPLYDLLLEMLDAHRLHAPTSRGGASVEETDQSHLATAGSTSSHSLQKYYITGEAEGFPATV
# Outline: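 GFP-ERE reporter, HeLa, 8 h exposure. Readout: fluorescence microscopy, high-content image analysis. Fit direction positive vs DMSO negative control.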
# [3] = molecular target: Estrogen receptor (Homo sapiens) (UniProt P03372); assay: OT_ERa_GFPERaERE_0120: Odyssey Thera (OT) 2-hour HeLa Transcription Induction Assay for Estrogen Receptor (AID 2283382)
# Outline: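 Fluorescence microscopy read-out: inducible fluorescent protein reporter in HeLa cells, imaged 2 h post-dose. Signal increase over DMSO negative control fitted as single primary endpoint via high content image analysis.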
# [4] = molecular target: Bile acid receptor (Homo sapiens) (UniProt Q96RI1); assay: OT_FXR_FXRSRC1_0480: Odyssey Thera (OT) 8-hour HEK293T Protein-Complementation Assay for Farnesoid X receptor/SRC-1 Co-activator (AID 2283383)
# Bile acid receptor (Homo sapiens), sequence (Q96RI1 whole entry, looked up, the tested form may be a part): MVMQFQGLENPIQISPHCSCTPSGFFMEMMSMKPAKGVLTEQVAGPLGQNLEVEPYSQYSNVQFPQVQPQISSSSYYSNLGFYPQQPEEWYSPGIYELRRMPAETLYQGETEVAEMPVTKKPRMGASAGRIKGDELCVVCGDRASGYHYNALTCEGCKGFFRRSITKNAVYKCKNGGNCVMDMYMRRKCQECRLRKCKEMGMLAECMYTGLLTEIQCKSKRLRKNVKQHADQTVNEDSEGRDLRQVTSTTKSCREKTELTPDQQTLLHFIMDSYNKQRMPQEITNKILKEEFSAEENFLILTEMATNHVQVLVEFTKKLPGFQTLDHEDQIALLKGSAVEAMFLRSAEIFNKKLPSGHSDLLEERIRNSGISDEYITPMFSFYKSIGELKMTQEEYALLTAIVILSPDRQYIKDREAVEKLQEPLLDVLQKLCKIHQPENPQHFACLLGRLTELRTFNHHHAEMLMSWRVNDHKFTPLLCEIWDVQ
# Outline: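 Fluorescence intensity read-out, 8 h post-dose, HEK293T protein-fragment complementation; FXR bait and SRC-1 prey each linked to reporter fragments. Activity scored as signal increase over DMSO negative control.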
# [5] = molecular target: Retinoic acid receptor RXR-alpha (Homo sapiens) (UniProt P19793); assay: OT_NURR1_NURR1RXRa_0480: Odyssey Thera (OT) 8-hour HEK293T Protein Complementation Assay for Nurr1/retinoid X receptor (RXR) (AID 2283385)
# Retinoic acid receptor RXR-alpha (Homo sapiens), sequence (P19793 whole entry, looked up, the tested form may be a part): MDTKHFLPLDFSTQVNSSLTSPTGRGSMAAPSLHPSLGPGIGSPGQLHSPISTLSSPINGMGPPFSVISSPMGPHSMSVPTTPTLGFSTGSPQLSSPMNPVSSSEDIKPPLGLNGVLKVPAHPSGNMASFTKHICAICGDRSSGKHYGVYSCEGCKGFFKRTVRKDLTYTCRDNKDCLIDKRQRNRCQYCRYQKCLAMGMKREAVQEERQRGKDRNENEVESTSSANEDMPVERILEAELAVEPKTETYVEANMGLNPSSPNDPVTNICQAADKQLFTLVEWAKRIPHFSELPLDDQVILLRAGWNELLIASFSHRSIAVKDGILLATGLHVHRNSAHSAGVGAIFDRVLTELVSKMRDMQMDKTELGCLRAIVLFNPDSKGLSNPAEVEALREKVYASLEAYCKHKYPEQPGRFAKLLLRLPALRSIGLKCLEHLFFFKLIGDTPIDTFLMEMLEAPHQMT
# Outline: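 Read-out: fluorescence from protein-fragment complementation between Nurr1 and RXRα in human HEK293T cells, 8 h after dosing. DMSO served as negative control; increased signal counted as activity.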
# [6] = molecular target: Retinoic acid receptor RXR-alpha (Homo sapiens) (UniProt P19793); assay: OT_NURR1_NURR1RXRa_1440: Odyssey Thera (OT) 24-hour HEK293T Protein Complementation Assay for Nurr1/retinoid X receptor (RXR) (AID 2283386)
# Outline: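 Fluorescence PCA read-out; HEK293T; 24 h post-dose; bait/prey fused to reporter fragments; gain-of-signal fit vs DMSO negative control.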
# [7] = molecular target: Peroxisome proliferator-activated receptor gamma (Homo sapiens) (UniProt P37231); assay: OT_PPARg_PPARgSRC1_0480: Odyssey Thera (OT) 8-hour Protein-Complementation Assay for Peroxisome Proliferator-activated Receptor Gamma / SRC-1 Co-activator (AID 2283387);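 note: nuclear to cytoplasmic split Venus YFP fluorescence ratio reporting PPARg SRC-1 interaction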
# Peroxisome proliferator-activated receptor gamma (Homo sapiens), sequence (P37231 whole entry, looked up, the tested form may be a part): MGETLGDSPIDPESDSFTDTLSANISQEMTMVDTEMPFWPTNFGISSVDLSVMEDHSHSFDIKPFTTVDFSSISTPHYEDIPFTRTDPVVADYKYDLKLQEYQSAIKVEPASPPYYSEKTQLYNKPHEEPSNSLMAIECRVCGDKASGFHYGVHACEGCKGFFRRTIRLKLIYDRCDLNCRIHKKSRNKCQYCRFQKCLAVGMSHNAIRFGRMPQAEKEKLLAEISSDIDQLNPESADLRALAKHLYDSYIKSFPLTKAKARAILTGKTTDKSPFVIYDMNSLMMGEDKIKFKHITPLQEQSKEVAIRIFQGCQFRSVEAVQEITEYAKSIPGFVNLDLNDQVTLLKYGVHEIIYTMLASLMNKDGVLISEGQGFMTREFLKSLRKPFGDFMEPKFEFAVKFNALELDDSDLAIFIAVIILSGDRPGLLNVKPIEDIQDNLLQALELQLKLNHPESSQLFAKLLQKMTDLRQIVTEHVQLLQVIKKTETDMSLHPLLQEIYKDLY
# Outline: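 Read-out: 488 nm N/C fluorescence ratio from complemented Venus YFP fragments, ≥350 cells per image, gain-of-signal fitted against DMSO baseline. Fusions of PPARg/SRC-1 with IFP1/IFP2 expressed transiently in HEK293T; compounds applied 8 h.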
# [8] = molecular target: Peroxisome proliferator-activated receptor gamma (Homo sapiens) (UniProt P37231); assay: OT_PPARg_PPARgSRC1_1440: Odyssey Thera (OT) 24-hour Protein-Complementation Assay for Peroxisome Proliferator-activated Receptor Gamma/ SRC-1 Co-activator (AID 2283388);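 note: nuclear to cytoplasmic ratio of reconstituted Venus YFP fluorescence in fixed imaged cells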
# Outline: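 Cells carrying the PPARg/SRC-1 fragment-complementation reporter receive compound for 24 hours, are fixed and counterstained with Draq5, then imaged. Increased nuclear relative to cytoplasmic YFP fluorescence above DMSO baseline indicates binding activity.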
# [9] = read-out: Tumor necrosis factor receptor superfamily member 6 (Homo sapiens) (UniProt P25445); assay: LTEA_HepaRG_FAS: Life Technologies and Expression Analysis (LTEA) Assay for Fas cell surface death receptor (FAS) using HepaRG (AID 2283447; active = hit-call score of the fitted dose curve at least 0.9, where 1 is the maximum; inactive = score below 0.9); conditions: mRNA level, 48 h; actives raise or lower the signal
# Outline: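 FAS transcript level was measured by TaqMan qRT-PCR against three housekeeping genes after 48 h chemical exposure. Cells were HepaRG, 0.5% DMSO vehicle, with a top concentration of 100 uM and half-log dilutions over eight points, in duplicate.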
# [10] = molecular target: Bile acid receptor (Homo sapiens) (UniProt Q96RI1); assay: OT_FXR_FXRSRC1_1440: Odyssey Thera (OT) 24-hour HEK293T Protein-Complementation Assay for Farnesoid X receptor/SRC-1 Co-activator (AID 2283384)
# Outline: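 Fluorescence readout, 24 h post-dose, HEK293T; FXR and SRC-1 fused to complementary reporter fragments, association reconstitutes signal. Positive-direction fit vs DMSO baseline.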
# [11] = CEETOX_H295R_11DCORT: CeeTox H295R High-throughput Steroidogenesis Assay for 11-Deoxycortisol (11DCORT) (AID 2283432; active = hit-call score of the fitted dose curve at least 0.9, where 1 is the maximum; inactive = score below 0.9;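 for AC50: 11-deoxycortisol secreted into the medium measured by LC-MS/MS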); conditions: actives raise or lower the signal
# Outline: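 H295R cells; 10 uM forskolin prestim 48 h; compound in 0.1% DMSO 48 h; media extracted with MTBE; 11-deoxycortisol by LC-MS/MS, 7-point standard curve; gain/loss vs DMSO baseline; viability by MTT in same wells.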
# [12] = CEETOX_H295R_OHPROG: CeeTox H295R High-throughput Steroidogenesis Assay for OH-Progesterone (OHPROG) (AID 2283435; active = hit-call score of the fitted dose curve at least 0.9, where 1 is the maximum; inactive = score below 0.9;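 for AC50: 17alpha-hydroxyprogesterone secreted into medium measured by HPLC-MS/MS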); conditions: actives raise or lower the signal
# Outline: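 HPLC-MS/MS quantification of 17alpha-hydroxyprogesterone secreted by H295R cells after 48 h chemical exposure, following 48 h 10 uM forskolin prestimulation. Gain or loss of signal fitted relative to DMSO. Viability checked by MTT in the same wells.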
# [13] = CEETOX_H295R_CORTISOL: CeeTox H295R High-throughput Steroidogenesis Assay for Cortisol (AID 2283438; active = hit-call score of the fitted dose curve at least 0.9, where 1 is the maximum; inactive = score below 0.9;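 note: cortisol secreted into medium quantified by LC-MS/MS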); conditions: actives raise or lower the signal
# Outline: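 Read-out: cortisol in culture medium by reverse-phase C18 HPLC with ESI-positive tandem MS, after MTBE liquid-liquid extraction. Cells: human adrenal H295R, forskolin-primed (10 uM, 48 h) before 48 h chemical exposure in 0.1% DMSO.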
# [14] = CEETOX_H295R_DOC: CeeTox H295R High-throughput Steroidogenesis Assay for DOC (AID 2283439; active = hit-call score of the fitted dose curve at least 0.9, where 1 is the maximum; inactive = score below 0.9); conditions: actives raise or lower the signal
# Outline: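 Human adrenocortical H295R cells, passages up to 10, received 10 uM forskolin for 48 h before chemical addition. After another 48 h exposure in 0.1% DMSO, secreted DOC was measured by LC-MS/MS, with gain or loss fitted against DMSO controls.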
# [15] = CEETOX_H295R_PROG: CeeTox H295R High-throughput Steroidogenesis Assay for Progesterone (PROG) (AID 2283442; active = hit-call score of the fitted dose curve at least 0.9, where 1 is the maximum; inactive = score below 0.9); conditions: actives raise or lower the signal
# Outline: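 Measured analyte is progesterone secreted by H295R cells at 48 h of chemical treatment, following 10 uM forskolin priming. Quantitation used HPLC-MS/MS against a 7-point standard curve; cytotoxicity was checked by MTT absorbance.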
# [16] = CEETOX_H295R_OHPREG: CeeTox H295R High-throughput Steroidogenesis Assay for OH-Pregnenolone (OHPREG) (AID 2283434; active = hit-call score of the fitted dose curve at least 0.9, where 1 is the maximum; inactive = score below 0.9); conditions: actives raise or lower the signal
# Outline: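 Secreted 17alpha-hydroxypregnenolone measured by HPLC-MS/MS after liquid-liquid extraction. Human adrenal H295R cells received 48 h forskolin (10 uM) stimulation before 48 h chemical exposure at 0.1% final DMSO; MTT viability in same wells; bidirectional fit against DMSO.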
# [17] = CEETOX_H295R_ESTRADIOL: CeeTox H295R High-throughput Steroidogenesis Assay for Estradiol (AID 2283440; active = hit-call score of the fitted dose curve at least 0.9, where 1 is the maximum; inactive = score below 0.9;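 note: estradiol secreted into medium quantified by LC-MS/MS after dansyl derivatisation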); conditions: actives raise or lower the signal
# Outline: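 Readout is estradiol in conditioned medium, quantified by reverse-phase HPLC-MS/MS against a 7-point standard curve. Cells: H295R, forskolin-stimulated, then dosed 48 h in 0.1% DMSO; activity fitted in both directions relative to DMSO.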
# [18] = CEETOX_H295R_ESTRONE: CeeTox H295R High-throughput Steroidogenesis Assay for Estrone (AID 2283441; active = hit-call score of the fitted dose curve at least 0.9, where 1 is the maximum; inactive = score below 0.9;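 note: estrone secreted into medium measured by LC-MS/MS after dansyl derivatization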); conditions: actives raise or lower the signal
# Outline: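 Forskolin-stimulated H295R cells are treated 48 h with chemical, and estrone in the medium is measured by LC-MS/MS. Activity is fitted in both directions relative to DMSO controls, with chemicals diluted until MTT viability reaches at least 70%.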
# [19] = CEETOX_H295R_CORTIC: CeeTox H295R High-throughput Steroidogenesis Assay for Corticosterone (CORTIC) (AID 2283437; active = hit-call score of the fitted dose curve at least 0.9, where 1 is the maximum; inactive = score below 0.9); conditions: actives raise or lower the signal
# Outline: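 Medium corticosterone was quantified by tandem mass spectrometry following 48 hours of chemical exposure (0.1% DMSO) in human H295R cells previously stimulated 48 hours with 10 uM forskolin. Viability checked by MTT; chemicals diluted and retested when viability fell below 70%.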
structure (smiles),measurement,setting,value
CCCCCCCCOC(=O)CCCCCCCCC(=O)OCCCCCCCC,outcome,[1],inactive
same,outcome,[2],inactive
same,outcome,[3],inactive
same,outcome,[4],inactive
same,outcome,[5],inactive
same,outcome,[6],inactive
same,outcome,[7],inactive
same,outcome,[8],inactive
same,outcome,[9],inactive
COCC(C)OCC(C)O (stereo unspecified),outcome,[1],inactive
same,outcome,[2],inactive
same,outcome,[3],inactive
same,outcome,[10],inactive
same,outcome,[5],inactive
same,outcome,[6],inactive
same,outcome,[7],inactive
same,outcome,[8],inactive
same,outcome,[9],inactive
CC(C)(C)c1ccc(O)c(C(C)(C)C)c1,outcome,[1],inactive
same,outcome,[2],inactive
same,outcome,[3],inactive
same,outcome,[7],inactive
same,outcome,[8],inactive
same,outcome,[9],inactive
CCC(C)(C)C1CCC(O)CC1 (stereo unspecified),AC50,[2],16.2 µM (active) and 40.9 µM (active)
same,outcome,[2],inactive
same,AC50,[3],27.5 µM (active) and 24.4 µM (active)
same,outcome,[3],inactive
same,outcome,[5],inactive
same,outcome,[6],inactive
same,outcome,[7],inactive
same,outcome,[8],inactive
same,outcome,[9],inactive
OC1CCCCC1,outcome,[2],inactive
same,outcome,[3],inactive
same,outcome,[6],inactive
same,outcome,[7],inactive
same,outcome,[8],inactive
same,outcome,[9],inactive
OCCC(F)(F)C(F)(F)C(F)(F)C(F)(F)C(F)(F)C(F)(F)C(F)(F)C(F)(F)F,outcome,[1],inactive
same,outcome,[2],inactive
same,AC50,[3],3.54 µM (active)
same,outcome,[5],inactive
same,outcome,[6],inactive
same,outcome,[9],inactive
CCCOc1sc(C(=O)N2CCC(c3cc(CN)ccc3F)CC2)c(C)c1Br,outcome,[7],inactive
same,outcome,[8],inactive
same,outcome,[9],inactive
CC1=C(/C=C/C(C)=C/C=C/C(C)=C/C(=O)O)C(C)(C)CCC1,outcome,[2],inactive
same,outcome,[3],inactive
same,outcome,[7],inactive
same,outcome,[8],inactive
same,outcome,[11],inactive
same,outcome,[12],inactive
same,outcome,[13],inactive
same,AC50,[14],7.19 µM (active)
same,AC50,[15],8.11 µM (active)
same,outcome,[9],inactive
CC(C)(C)c1cccc(C(C)(C)C)c1O,outcome,[2],inactive
same,outcome,[3],inactive
same,AC50,[4],78.7 µM (active)
same,AC50,[5],79.8 µM (active)
same,outcome,[5],inactive
same,outcome,[6],inactive
same,outcome,[7],inactive
same,outcome,[8],inactive
same,outcome,[9],inactive
Oc1cc2ccccc2c2ccccc12,outcome,[1],inactive
same,AC50,[2],28.9 µM (active)
same,outcome,[3],inactive
same,outcome,[5],inactive
same,outcome,[7],inactive
same,outcome,[8],inactive
same,outcome,[9],inactive
CC(O)C(=O)O (stereo unspecified),outcome,[2],inactive
same,outcome,[3],inactive
same,outcome,[4],inactive
same,outcome,[10],inactive
same,outcome,[6],inactive
CN1CCN(c2ccccc2/C=C2\SCCN(c3ccc(Cl)c(Cl)c3)C2=O)CC1,outcome,[1],inactive
same,AC50,[2],19.5 µM (active)
same,AC50,[3],68.3 µM (active)
same,outcome,[7],inactive
same,outcome,[8],inactive
same,outcome,[9],inactive
CC#C[C@]1(O)CC[C@H]2[C@@H]3CCC4=CC(=O)CCC4=C3[C@@H](c3ccc(N(C)C)cc3)C[C@@]21C,outcome,[2],inactive
same,AC50,[4],4.33 µM (active)
same,outcome,[4],inactive
same,AC50,[10],5.36 µM (active)
same,outcome,[10],inactive
same,AC50,[5],0.437 µM (active)
same,outcome,[5],inactive
same,AC50,[6],0.416 µM (active)
same,outcome,[6],inactive
same,outcome,[7],inactive
same,outcome,[8],inactive
same,outcome,[16],inactive
same,AC50,[12],0.218 µM (active)
same,outcome,[17],inactive
same,outcome,[18],inactive
same,AC50,[15],3.9 µM (active)
same,AC50,[9],22 µM (active)
CCOC(=O)CC(O)(CC(=O)OCC)C(=O)OCC,outcome,[1],inactive
same,outcome,[2],inactive
same,outcome,[3],inactive
same,outcome,[6],inactive
same,outcome,[7],inactive
same,outcome,[8],inactive
same,outcome,[9],inactive
O=[N+]([O-])c1ccc(O)cc1,outcome,[2],inactive
same,outcome,[3],inactive
same,outcome,[5],inactive
same,outcome,[7],inactive
same,outcome,[8],inactive
same,outcome,[16],inactive
same,AC50,[12],27.3 µM (active)
same,outcome,[15],inactive
same,outcome,[9],inactive
CC[C@H](c1ccc(O)cc1)[C@@H](CC)c1ccc(O)cc1,AC50,[4],50 µM (active) and 65.7 µM (active)
same,outcome,[4],inactive
same,AC50,[10],24.5 µM (active) and 31.9 µM (active)
same,outcome,[10],inactive
same,outcome,[5],inactive
same,outcome,[6],inactive
same,outcome,[7],inactive
same,outcome,[8],inactive
same,AC50,[9],89.3 µM (active)
c1ccc2c(c1)ccc1ccccc12,outcome,[2],inactive
same,outcome,[3],inactive
same,outcome,[4],inactive
same,outcome,[10],inactive
same,outcome,[5],inactive
same,outcome,[6],inactive
same,outcome,[7],inactive
same,outcome,[8],inactive
same,AC50,[11],55.9 µM (active)
same,AC50,[16],27.2 µM (active)
same,AC50,[12],55.1 µM (active)
same,outcome,[19],inactive
same,outcome,[15],inactive
same,outcome,[9],inactive
COCC(C)O (stereo unspecified),outcome,[2],inactive
same,outcome,[3],inactive
same,outcome,[6],inactive
same,outcome,[7],inactive
same,outcome,[8],inactive
same,outcome,[9],inactive
Cc1cc(C)c(O)c(C)c1,outcome,[2],inactive
same,outcome,[3],inactive
same,outcome,[4],inactive
same,outcome,[10],inactive
same,outcome,[5],inactive
same,outcome,[6],inactive
same,outcome,[7],inactive
same,outcome,[8],inactive
same,outcome,[9],inactive
